The whole screen tested about 5,500 compounds, of which about 2,000 (36%) were called active. Roughly 18% stayed inconclusive and do not appear here. Cut-off read from the data, not from the text of the source: active = normalized growth mostly below about 0.91 (no sharp cut-off); inconclusive = no clear call, values can overlap the other calls; inactive = mostly above about 0.92. The list shows a part of the results.
Experiment: chemical genetic growth profiling, strain panel (AID 1159580);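 note: tested at 20 µM; growth read once vehicle control cultures reached saturation at 30 °C; 1 = growth at the plate median or of vehicle wells; lower values mean less growth of the strain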
Conditions: growth OD

Measured: normalized growth

Nc1ccn(C2O[C@H](CO)[C@@H](O)[C@H]2O)c(=O)n1 (some centres undefined)
inactive: S. cerevisiae deletion strains, locus YJR075W, strain HOC1, stronger effect = lower value 1.02 | S. cerevisiae deletion strains, locus YKL009W, strain mrt4, stronger effect = lower value 1.04 | S. cerevisiae deletion strains, locus YKL068W, stronger effect = lower value 1 | S. cerevisiae deletion strains, locus YKL085W, strain MDH1 (second series), stronger effect = lower value 1 | S. cerevisiae deletion strains, locus YKL085W, strain MDH1, stronger effect = lower value 1 | S. cerevisiae deletion strains, locus YKL160W, strain elf1, stronger effect = lower value 0.994 | S. cerevisiae deletion strains, locus YKL190W, strain CNB1, stronger effect = lower value 0.989 | S. cerevisiae deletion strains, locus YKR001C, strain vps1, stronger effect = lower value 1.03 | S. cerevisiae deletion strains, locus YKR026C, strain gcn3, stronger effect = lower value 1 | S. cerevisiae deletion strains, locus YKR091W, strain srl3, stronger effect = lower value 0.986 | S. cerevisiae deletion strains, locus YLL001W, strain dnm1, stronger effect = lower value 0.989 | S. cerevisiae deletion strains, locus YLL026W, stronger effect = lower value 0.994 | S. cerevisiae deletion strains, locus YLL041C, strain sdh2, stronger effect = lower value 0.987 | S. cerevisiae deletion strains, locus YLR027C, strain aat2, stronger effect = lower value 0.984 | S. cerevisiae deletion strains, locus YLR039C, strain RIC1, stronger effect = lower value 1.01 | S. cerevisiae deletion strains, locus YLR058C, strain SHM2, stronger effect = lower value 0.998 | S. cerevisiae deletion strains, locus YLR102C, strain apc9, stronger effect = lower value 1.01 | S. cerevisiae deletion strains, locus YLR113W, strain HOG1, stronger effect = lower value 1.01 | S. cerevisiae deletion strains, locus YLR221C, strain rsa3, stronger effect = lower value 1 | S. cerevisiae deletion strains, locus YLR258W, strain gsy2, stronger effect = lower value 1 | S. cerevisiae deletion strains, locus YLR262C, strain YPT6 (second series), stronger effect = lower value 0.992 | S. cerevisiae deletion strains, locus YLR262C, strain YPT6, stronger effect = lower value 1.05 | S. cerevisiae deletion strains, locus YLR268W, strain sec22, stronger effect = lower value 1.05 | S. cerevisiae deletion strains, locus YLR320W, strain mms22, stronger effect = lower value 0.995 | S. cerevisiae deletion strains, locus YLR330W, strain CHS5, stronger effect = lower value 0.986 | S. cerevisiae deletion strains, locus YLR342W, strain FKS1 (second series), stronger effect = lower value 1.02 | S. cerevisiae deletion strains, locus YLR342W, strain FKS1, stronger effect = lower value 0.995 | S. cerevisiae deletion strains, locus YLR357W, strain rsc2, stronger effect = lower value 0.964 | S. cerevisiae deletion strains, locus YLR370C, strain arc18, stronger effect = lower value 0.998 | S. cerevisiae deletion strains, locus YLR371W, strain rom2, stronger effect = lower value 1.01 | S. cerevisiae deletion strains, locus YLR384C, strain iki3, stronger effect = lower value 1 | S. cerevisiae deletion strains, locus YLR418C, strain cdc73, stronger effect = lower value 1.01 | S. cerevisiae deletion strains, locus YML016C, strain PPZ1, stronger effect = lower value 1 | S. cerevisiae deletion strains, locus YML032C, strain rad52, stronger effect = lower value 0.993 | S. cerevisiae deletion strains, locus YML120C, strain ndi1, stronger effect = lower value 0.979 | S. cerevisiae deletion strains, locus YML124C, strain tub3, stronger effect = lower value 1.01 | S. cerevisiae deletion strains, locus YMR058W, strain fet3, stronger effect = lower value 0.983 | S. cerevisiae deletion strains, locus YMR078C, strain ctf18, stronger effect = lower value 1.02 | S. cerevisiae deletion strains, locus YMR125W, strain sto1, stronger effect = lower value 0.973 | S. cerevisiae deletion strains, locus YMR129W, stronger effect = lower value 0.991 | S. cerevisiae deletion strains, locus YMR205C, strain PFK2, stronger effect = lower value 0.998 | S. cerevisiae deletion strains, locus YMR223W, strain ubp8, stronger effect = lower value 1.02 | S. cerevisiae deletion strains, locus YMR231W, strain pep5, stronger effect = lower value 0.979 | S. cerevisiae deletion strains, locus YMR307W, strain GAS1, stronger effect = lower value 1.05 | S. cerevisiae deletion strains, locus YNL067W, strain RPL9B, stronger effect = lower value 1.03 | S. cerevisiae deletion strains, locus YNL071W, strain lat1, stronger effect = lower value 0.983 | S. cerevisiae deletion strains, locus YNL128W, strain TEP1, stronger effect = lower value 1.01 | S. cerevisiae deletion strains, locus YNL153C, strain GIM3, stronger effect = lower value 1.03 | S. cerevisiae deletion strains, locus YNL183C, strain NPR1, stronger effect = lower value 0.933 | S. cerevisiae deletion strains, locus YNL209W, strain ssb2, stronger effect = lower value 0.992 | S. cerevisiae deletion strains, locus YNL233W, strain BNI4, stronger effect = lower value 1.05 | S. cerevisiae deletion strains, locus YNL248C, strain rpa49, stronger effect = lower value 0.984 | S. cerevisiae deletion strains, locus YNL250W, strain rad50, stronger effect = lower value 1 | S. cerevisiae deletion strains, locus YNL271C, strain bni1, stronger effect = lower value 1.01 | S. cerevisiae deletion strains, locus YNL298W, strain CLA4, stronger effect = lower value 1 | S. cerevisiae deletion strains, locus YNL307C, strain MCK1, stronger effect = lower value 1.02 | S. cerevisiae deletion strains, locus YNL322C, strain KRE1 (second series), stronger effect = lower value 1.01 | S. cerevisiae deletion strains, locus YNR049C, strain mso1, stronger effect = lower value 0.985 | S. cerevisiae deletion strains, locus YNR052C, strain pop2, stronger effect = lower value 1.01 | S. cerevisiae deletion strains, locus YOL006C, strain TOP1, stronger effect = lower value 1.09 | S. cerevisiae deletion strains, locus YOL012C, strain htz1 0.74 | S. cerevisiae deletion strains, locus YOL147C, strain pex11, stronger effect = lower value 1 | S. cerevisiae deletion strains, locus YOR001W, strain rrp6, stronger effect = lower value 0.98 | S. cerevisiae deletion strains, locus YOR061W, strain CKA2, stronger effect = lower value 1.01 | S. cerevisiae deletion strains, locus YOR069W, strain VPS5, stronger effect = lower value 1.01 | S. cerevisiae deletion strains, locus YOR070C, strain gyp1, stronger effect = lower value 1 | S. cerevisiae deletion strains, locus YOR080W, strain dia2, stronger effect = lower value 1 | S. cerevisiae deletion strains, locus YOR083W, strain WHI5, stronger effect = lower value 0.992 | S. cerevisiae deletion strains, locus YOR106W, strain vam3, stronger effect = lower value 1.02 | S. cerevisiae deletion strains, locus YOR136W, strain idh2, stronger effect = lower value 1.01 | S. cerevisiae deletion strains, locus YOR144C, strain elg1, stronger effect = lower value 1.01 | S. cerevisiae deletion strains, locus YOR184W, strain ser1, stronger effect = lower value 1.02 | S. cerevisiae deletion strains, locus YOR231W, strain MKK1, stronger effect = lower value 0.997 | S. cerevisiae deletion strains, locus YOR265W, strain rbl2, stronger effect = lower value 0.988 | S. cerevisiae deletion strains, locus YOR270C, strain vph1, stronger effect = lower value 0.956 | S. cerevisiae deletion strains, locus YOR290C, strain snf2, stronger effect = lower value 0.989 | S. cerevisiae deletion strains, locus YOR316C, strain cot1, stronger effect = lower value 1.01 | S. cerevisiae deletion strains, locus YPL051W, strain arl3, stronger effect = lower value 1 | S. cerevisiae deletion strains, locus YPL055C, strain LGE1, stronger effect = lower value 1.01 | S. cerevisiae deletion strains, locus YPL078C, strain atp4, stronger effect = lower value 0.993 | S. cerevisiae deletion strains, locus YPL106C, strain sse1, stronger effect = lower value 0.992 | S. cerevisiae deletion strains, locus YPL240C, strain hsp82, stronger effect = lower value 1 | S. cerevisiae deletion strains, locus YPL256C, strain CLN2, stronger effect = lower value 1 | S. cerevisiae deletion strains, locus YPR119W, strain clb2, stronger effect = lower value 0.996 | S. cerevisiae deletion strains, locus YPR141C, strain kar3, stronger effect = lower value 1.01 | S. cerevisiae deletion strains, locus YPR163C, strain tif3, stronger effect = lower value 1.01 | S. cerevisiae deletion strains, locus YPR167C, strain met16, stronger effect = lower value 1.01 | S. cerevisiae deletion strains, strain wtn01, stronger effect = lower value 1.05 | S. cerevisiae strains, strain wild type, stronger effect = lower value 0.98

Reference: PubChem BioAssay AID1159580 (chemical genetic matrix, 2015)
